Source: PubChem BioAssay (EPA / NIEHS)
Records with an inconclusive call do not appear. Activity calls are given as the source filed them. The calls were made as follows: active = hit-call score of the fitted dose curve at least 0.9, where 1 is the maximum; inconclusive = response in the unintended direction; inactive = score below 0.9.

How the values were obtained:
[1] = target: human Matrix Metalloproteinase-9 (MMP9), MMP9 (gene 4318) (UniProt P14780); assay: NVS_ENZ_hMMP9: NovaScreen (NVS) Enzymatic Assay for human Matrix Metalloproteinase-9 (MMP9) (AID 2283190);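 also: cell-free recombinant MMP9 protease activity read by fluorescent substrate signal; active means inhibition seen as loss of fluorescence signal versus DMSO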
Outline: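 Extracted enzyme, fluorescent substrate, 1 h post-dose read. Single conc 25 uM in duplicate, then concentration series for actives. Activity = signal loss relative to DMSO negative control.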

[2] = target: human Phosphodiesterase 10 (PDE10), PDE10A (gene 10846) (UniProt Q9Y233); assay: NVS_ENZ_hPDE10: NovaScreen (NVS) Enzymatic Assay for human Phosphodiesterase 10 (PDE10) (AID 2283195)
Chain of human Phosphodiesterase 10 (PDE10), PDE10A (gene 10846) (Q9Y233 whole entry, looked up): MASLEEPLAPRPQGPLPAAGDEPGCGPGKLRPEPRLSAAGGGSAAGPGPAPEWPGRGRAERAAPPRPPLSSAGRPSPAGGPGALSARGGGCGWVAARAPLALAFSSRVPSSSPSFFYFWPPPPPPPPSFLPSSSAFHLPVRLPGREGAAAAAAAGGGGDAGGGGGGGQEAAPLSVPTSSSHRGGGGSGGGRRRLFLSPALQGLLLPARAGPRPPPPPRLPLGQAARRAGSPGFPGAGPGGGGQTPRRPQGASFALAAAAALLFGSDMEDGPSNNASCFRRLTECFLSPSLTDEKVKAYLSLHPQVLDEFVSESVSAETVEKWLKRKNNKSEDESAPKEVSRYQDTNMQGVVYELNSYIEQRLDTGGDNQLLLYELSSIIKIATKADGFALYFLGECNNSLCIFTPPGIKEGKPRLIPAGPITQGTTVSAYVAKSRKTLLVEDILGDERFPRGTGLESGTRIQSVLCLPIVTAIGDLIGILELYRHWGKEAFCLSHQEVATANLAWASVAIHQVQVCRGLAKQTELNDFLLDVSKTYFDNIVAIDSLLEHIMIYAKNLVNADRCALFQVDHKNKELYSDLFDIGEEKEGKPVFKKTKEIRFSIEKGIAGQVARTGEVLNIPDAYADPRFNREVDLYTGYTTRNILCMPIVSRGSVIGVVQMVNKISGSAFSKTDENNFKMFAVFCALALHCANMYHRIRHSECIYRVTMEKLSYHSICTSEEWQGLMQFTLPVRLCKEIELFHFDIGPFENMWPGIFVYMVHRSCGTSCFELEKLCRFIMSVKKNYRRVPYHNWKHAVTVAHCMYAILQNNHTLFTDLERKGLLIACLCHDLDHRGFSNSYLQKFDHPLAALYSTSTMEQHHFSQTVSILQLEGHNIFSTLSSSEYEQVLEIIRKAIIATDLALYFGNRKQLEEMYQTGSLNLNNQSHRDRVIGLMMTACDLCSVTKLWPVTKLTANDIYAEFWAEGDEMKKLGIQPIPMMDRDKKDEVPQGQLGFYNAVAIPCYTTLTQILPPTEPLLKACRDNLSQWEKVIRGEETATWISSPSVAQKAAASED
Outline: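 Biochemical single-readout PDE10A assay, cell-free, extracted protein. Compounds first screened at 25 uM in duplicate, hits then titrated to 50 uM max. Activity measured after 1 h; loss-of-signal fitted against DMSO negative control.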

[3] = target: human Phosphoinositide 3-kinase alpha (PI3Ka), PIK3CA (gene 5290) (UniProt P42336); assay: NVS_ENZ_hPI3Ka: NovaScreen (NVS) Enzymatic Assay for human Phosphoinositide 3-kinase alpha (PI3Ka) (AID 2283196)
Chain of human Phosphoinositide 3-kinase alpha (PI3Ka), PIK3CA (gene 5290) (P42336 whole entry, looked up): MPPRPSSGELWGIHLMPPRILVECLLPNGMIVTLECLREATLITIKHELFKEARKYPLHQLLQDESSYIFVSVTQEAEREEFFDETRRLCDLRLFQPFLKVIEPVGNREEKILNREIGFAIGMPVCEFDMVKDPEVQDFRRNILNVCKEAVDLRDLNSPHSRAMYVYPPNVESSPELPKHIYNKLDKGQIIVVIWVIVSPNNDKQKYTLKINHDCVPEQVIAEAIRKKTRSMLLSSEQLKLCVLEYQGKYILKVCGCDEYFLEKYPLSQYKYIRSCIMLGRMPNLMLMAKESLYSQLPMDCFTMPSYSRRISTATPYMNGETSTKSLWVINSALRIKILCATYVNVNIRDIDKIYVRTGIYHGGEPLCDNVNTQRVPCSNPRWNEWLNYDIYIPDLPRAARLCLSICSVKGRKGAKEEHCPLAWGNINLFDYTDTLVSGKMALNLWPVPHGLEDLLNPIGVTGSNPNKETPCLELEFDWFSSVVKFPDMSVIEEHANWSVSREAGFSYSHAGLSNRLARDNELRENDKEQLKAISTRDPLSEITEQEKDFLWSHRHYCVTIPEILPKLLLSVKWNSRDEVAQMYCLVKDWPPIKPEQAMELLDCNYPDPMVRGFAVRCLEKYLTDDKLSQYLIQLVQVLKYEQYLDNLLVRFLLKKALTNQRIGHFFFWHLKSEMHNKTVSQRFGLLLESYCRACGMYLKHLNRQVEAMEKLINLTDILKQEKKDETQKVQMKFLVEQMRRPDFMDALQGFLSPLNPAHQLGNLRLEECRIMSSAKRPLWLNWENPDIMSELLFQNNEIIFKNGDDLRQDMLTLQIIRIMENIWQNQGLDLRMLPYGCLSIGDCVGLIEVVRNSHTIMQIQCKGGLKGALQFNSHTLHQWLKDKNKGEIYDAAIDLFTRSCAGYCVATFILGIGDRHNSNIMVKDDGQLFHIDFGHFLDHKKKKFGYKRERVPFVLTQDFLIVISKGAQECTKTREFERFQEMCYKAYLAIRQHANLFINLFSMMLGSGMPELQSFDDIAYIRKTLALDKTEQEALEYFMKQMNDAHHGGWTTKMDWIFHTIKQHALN
Outline: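 Fluorescence/mobility-shift readout of substrate conversion by recombinant enzyme, 1 h post-dosing. Primary screen in duplicate at 25 uM; actives (e.g. ≥30% inhibition) retested in singleton concentration-response, top concentration 50 uM.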

[4] = target: Serine/threonine-protein phosphatase PP1-alpha catalytic subunit (Homo sapiens) (UniProt P62136); assay: NVS_ENZ_hPPP1CA: NovaScreen (NVS) Enzymatic Assay for human Protein Phosphatase 1 Aatalytic subunit Alpha (PPP1CA) (AID 2283200)
Chain of Serine/threonine-protein phosphatase PP1-alpha catalytic subunit (Homo sapiens) (P62136 whole entry, looked up): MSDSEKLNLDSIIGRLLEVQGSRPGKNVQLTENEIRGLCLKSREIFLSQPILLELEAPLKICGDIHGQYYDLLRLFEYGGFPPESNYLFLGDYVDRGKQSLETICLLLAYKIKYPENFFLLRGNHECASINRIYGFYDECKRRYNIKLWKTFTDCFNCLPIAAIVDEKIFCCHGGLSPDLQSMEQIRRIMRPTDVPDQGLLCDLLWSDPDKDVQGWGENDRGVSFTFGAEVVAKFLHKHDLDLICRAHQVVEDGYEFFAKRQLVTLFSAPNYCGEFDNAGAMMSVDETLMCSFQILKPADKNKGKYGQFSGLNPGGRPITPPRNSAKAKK
Outline: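 Chemicals were first screened in duplicate at 25 uM, and those passing threshold (e.g. 30% inhibition) were run as concentration series to 50 uM. Cell-free recombinant protein, 1.33 h read, fluorescent substrate/product mobility-shift detection, normalised to DMSO.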

[5] = target: human Matrix Metalloproteinase-3 (MMP3), MMP3 (gene 4314) (UniProt P08254); assay: NVS_ENZ_hMMP3: NovaScreen (NVS) Enzymatic Assay for human Matrix Metalloproteinase-3 (MMP3) (AID 2283185)
Chain of human Matrix Metalloproteinase-3 (MMP3), MMP3 (gene 4314) (P08254 whole entry, looked up): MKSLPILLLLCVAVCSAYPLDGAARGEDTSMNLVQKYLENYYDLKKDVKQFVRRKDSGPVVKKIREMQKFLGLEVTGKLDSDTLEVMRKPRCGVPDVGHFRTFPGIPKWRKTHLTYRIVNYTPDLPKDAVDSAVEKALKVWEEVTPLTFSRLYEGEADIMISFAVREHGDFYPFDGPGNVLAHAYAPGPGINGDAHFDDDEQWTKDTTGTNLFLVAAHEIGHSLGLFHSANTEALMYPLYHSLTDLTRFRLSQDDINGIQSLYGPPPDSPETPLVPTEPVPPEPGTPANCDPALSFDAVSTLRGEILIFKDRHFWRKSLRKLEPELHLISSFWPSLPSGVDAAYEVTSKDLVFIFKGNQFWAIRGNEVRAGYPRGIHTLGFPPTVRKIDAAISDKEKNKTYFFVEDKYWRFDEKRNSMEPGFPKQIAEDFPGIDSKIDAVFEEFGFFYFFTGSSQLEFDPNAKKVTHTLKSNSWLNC
Outline: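 Fluorescent substrate turnover by recombinant MMP3 read after 1 h, signal loss scored against DMSO. Compounds first run in duplicate at 25 uM single dose, then actives confirmed by concentration series.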

[6] = target: human Phosphodiesterase 4A1 (PDE4A1), PDE4A (gene 5141) (UniProt P27815); assay: NVS_ENZ_hPDE4A1: NovaScreen (NVS) Enzymatic Assay for human Phosphodiesterase 4A1 (PDE4A1) (AID 2283191)
Chain of human Phosphodiesterase 4A1 (PDE4A1), PDE4A (gene 5141) (P27815 whole entry, looked up): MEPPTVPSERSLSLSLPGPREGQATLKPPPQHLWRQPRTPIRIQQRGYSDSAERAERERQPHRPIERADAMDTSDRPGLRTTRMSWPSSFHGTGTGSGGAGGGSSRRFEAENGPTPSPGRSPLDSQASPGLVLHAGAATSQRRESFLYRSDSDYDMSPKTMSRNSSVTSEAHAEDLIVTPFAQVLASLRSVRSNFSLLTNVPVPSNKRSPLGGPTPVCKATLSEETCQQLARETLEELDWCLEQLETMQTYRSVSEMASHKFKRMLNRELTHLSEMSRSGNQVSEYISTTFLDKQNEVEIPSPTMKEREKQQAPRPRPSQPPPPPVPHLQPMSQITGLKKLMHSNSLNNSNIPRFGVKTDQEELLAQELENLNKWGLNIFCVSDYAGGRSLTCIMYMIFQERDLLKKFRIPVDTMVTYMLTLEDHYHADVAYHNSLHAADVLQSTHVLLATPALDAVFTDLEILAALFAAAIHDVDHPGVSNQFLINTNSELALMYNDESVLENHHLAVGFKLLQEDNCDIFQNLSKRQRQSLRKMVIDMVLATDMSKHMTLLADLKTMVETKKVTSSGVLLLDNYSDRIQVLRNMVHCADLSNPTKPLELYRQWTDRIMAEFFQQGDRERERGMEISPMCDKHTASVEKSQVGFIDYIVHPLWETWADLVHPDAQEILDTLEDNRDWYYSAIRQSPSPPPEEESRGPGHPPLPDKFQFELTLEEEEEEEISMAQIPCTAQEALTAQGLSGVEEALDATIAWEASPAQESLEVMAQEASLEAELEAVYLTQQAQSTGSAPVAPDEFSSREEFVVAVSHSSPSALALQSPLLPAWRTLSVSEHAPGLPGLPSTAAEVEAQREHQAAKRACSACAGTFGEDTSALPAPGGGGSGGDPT
Outline: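 Fluorescent substrate turnover by recombinant PDE4A1 read after 1 h by mobility-shift separation. Primary duplicate screen at 25 uM; hits retested in concentration series with a 50 uM maximum, relative to DMSO.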

[7] = target: human Phosphodiesterase 5 (PDE5), PDE5A (gene 8654) (UniProt O76074); assay: NVS_ENZ_hPDE5: NovaScreen (NVS) Enzymatic Assay for human Phosphodiesterase 5 (PDE5) (AID 2283194)
Outline: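 Screening began in duplicate at 25 uM, with actives taken into concentration-response. Enzyme activity of recombinant PDE5 toward its substrate was measured at 1 h by fluorescence mobility-shift detection, relative to DMSO controls.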

[8] = target: human Mitogen- and Stress-activated Protein Kinase-1 (Msk1), RPS6KA5 (gene 9252) (UniProt O75582); assay: NVS_ENZ_hMsk1: NovaScreen (NVS) Enzymatic Assay for human Mitogen- and Stress-activated Protein Kinase-1 (Msk1) (AID 2283187)
Chain of human Mitogen- and Stress-activated Protein Kinase-1 (Msk1), RPS6KA5 (gene 9252) (O75582 whole entry, looked up): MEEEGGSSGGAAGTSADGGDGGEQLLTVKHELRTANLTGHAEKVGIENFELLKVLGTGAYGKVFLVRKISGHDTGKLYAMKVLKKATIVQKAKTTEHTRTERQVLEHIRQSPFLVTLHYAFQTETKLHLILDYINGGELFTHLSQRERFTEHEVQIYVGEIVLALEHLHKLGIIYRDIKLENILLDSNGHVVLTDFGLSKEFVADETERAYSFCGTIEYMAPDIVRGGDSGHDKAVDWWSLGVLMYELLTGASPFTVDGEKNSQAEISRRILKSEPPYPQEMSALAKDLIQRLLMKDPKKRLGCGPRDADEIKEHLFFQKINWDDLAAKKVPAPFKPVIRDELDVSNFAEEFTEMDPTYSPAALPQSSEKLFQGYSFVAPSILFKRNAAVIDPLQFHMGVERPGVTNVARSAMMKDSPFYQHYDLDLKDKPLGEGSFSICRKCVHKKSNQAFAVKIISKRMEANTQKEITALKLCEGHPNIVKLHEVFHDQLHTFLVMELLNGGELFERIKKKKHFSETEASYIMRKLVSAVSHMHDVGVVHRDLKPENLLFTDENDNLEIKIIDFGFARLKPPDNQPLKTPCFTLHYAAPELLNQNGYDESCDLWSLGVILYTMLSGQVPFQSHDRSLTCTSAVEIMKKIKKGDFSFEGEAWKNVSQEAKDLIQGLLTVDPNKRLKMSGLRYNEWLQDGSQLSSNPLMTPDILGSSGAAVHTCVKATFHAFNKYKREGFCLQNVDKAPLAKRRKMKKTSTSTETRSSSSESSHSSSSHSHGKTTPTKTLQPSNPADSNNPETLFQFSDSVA
Outline: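 Chemicals first run in duplicate at 25 uM, with actives followed up in singleton concentration series to 50 uM maximum. Enzyme activity came from substrate/product mobility-shift separation with fluorescence detection after 1 h incubation of the recombinant protein.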

[9] = target: human Protein Phosphatase, Mg2+/Mn2+ Dependent 1A (PPM1A), PPM1A (gene 5494) (UniProt P35813); assay: NVS_ENZ_hPPM1A: NovaScreen (NVS) Enzymatic Assay for human Protein Phosphatase, Mg2+/Mn2+ Dependent 1A (PPM1A) (AID 2283198)
Chain of human Protein Phosphatase, Mg2+/Mn2+ Dependent 1A (PPM1A), PPM1A (gene 5494) (P35813 whole entry, looked up): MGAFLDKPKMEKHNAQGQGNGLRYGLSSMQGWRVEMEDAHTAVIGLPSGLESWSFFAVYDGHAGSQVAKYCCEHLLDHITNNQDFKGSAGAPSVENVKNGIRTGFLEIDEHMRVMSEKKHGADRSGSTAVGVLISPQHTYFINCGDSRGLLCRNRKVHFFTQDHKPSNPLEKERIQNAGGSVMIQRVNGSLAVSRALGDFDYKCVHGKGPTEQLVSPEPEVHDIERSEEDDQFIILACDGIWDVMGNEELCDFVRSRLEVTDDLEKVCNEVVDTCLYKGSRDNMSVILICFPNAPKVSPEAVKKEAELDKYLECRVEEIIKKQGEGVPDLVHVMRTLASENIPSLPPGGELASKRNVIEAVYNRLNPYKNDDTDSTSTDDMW
Outline: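 Primary screen in duplicate at 25 uM, with actives then titrated to a maximum of 50 uM. Recombinant PPM1A dephosphorylation of fluorescent substrate measured at 1 h, with substrate and product separated by mobility shift; inhibition fitted against DMSO.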

Compound: CCCCCCCCCCCCCC[N+](C)(C)C
- outcome [1]: inactive
- outcome [2]: inactive
- AC50 [3]: 8.66 µM (active)

Compound: CN1CCC[C@H]1c1cccnc1
- outcome [4]: inactive

Compound: CC(C)CCCCCCOC(=O)CCCCC(=O)OCCCCCCC(C)C
- outcome [5]: inactive

Compound: CCCOC(=O)c1ccc(O)cc1
- outcome [4]: inactive

Compound: CC(C)(C)c1cccc(C(C)(C)C)c1O
- outcome [4]: inactive

Compound: Cc1cc(CCN2CCN(c3nsc4ccccc34)CC2)cc2c1NC(=O)CC2(C)C
- outcome [6]: inactive
- AC50 [7]: 25.6 µM (active)
- AC50 [2]: 25 µM (active)

Compound: CCCCCCCCCCCCc1ccccc1S(=O)(=O)O
- AC50 [5]: 18.2 µM (active)
- AC50 [8]: 16.8 µM (active)
- AC50 [9]: 30.2 µM (active)
